This is an account of results in the supplement of paper PMC3334620.

Whole data set: some 33,000 sequences, median “E-score (-0.5 to 0.5)” near -0.054, cut for the highest 2% near 0.39. Only a selection was taken, and the highest values are over-represented in it overall.

Chain of UniProt Q05854 (Q05854 whole entry, the tested form may be a part): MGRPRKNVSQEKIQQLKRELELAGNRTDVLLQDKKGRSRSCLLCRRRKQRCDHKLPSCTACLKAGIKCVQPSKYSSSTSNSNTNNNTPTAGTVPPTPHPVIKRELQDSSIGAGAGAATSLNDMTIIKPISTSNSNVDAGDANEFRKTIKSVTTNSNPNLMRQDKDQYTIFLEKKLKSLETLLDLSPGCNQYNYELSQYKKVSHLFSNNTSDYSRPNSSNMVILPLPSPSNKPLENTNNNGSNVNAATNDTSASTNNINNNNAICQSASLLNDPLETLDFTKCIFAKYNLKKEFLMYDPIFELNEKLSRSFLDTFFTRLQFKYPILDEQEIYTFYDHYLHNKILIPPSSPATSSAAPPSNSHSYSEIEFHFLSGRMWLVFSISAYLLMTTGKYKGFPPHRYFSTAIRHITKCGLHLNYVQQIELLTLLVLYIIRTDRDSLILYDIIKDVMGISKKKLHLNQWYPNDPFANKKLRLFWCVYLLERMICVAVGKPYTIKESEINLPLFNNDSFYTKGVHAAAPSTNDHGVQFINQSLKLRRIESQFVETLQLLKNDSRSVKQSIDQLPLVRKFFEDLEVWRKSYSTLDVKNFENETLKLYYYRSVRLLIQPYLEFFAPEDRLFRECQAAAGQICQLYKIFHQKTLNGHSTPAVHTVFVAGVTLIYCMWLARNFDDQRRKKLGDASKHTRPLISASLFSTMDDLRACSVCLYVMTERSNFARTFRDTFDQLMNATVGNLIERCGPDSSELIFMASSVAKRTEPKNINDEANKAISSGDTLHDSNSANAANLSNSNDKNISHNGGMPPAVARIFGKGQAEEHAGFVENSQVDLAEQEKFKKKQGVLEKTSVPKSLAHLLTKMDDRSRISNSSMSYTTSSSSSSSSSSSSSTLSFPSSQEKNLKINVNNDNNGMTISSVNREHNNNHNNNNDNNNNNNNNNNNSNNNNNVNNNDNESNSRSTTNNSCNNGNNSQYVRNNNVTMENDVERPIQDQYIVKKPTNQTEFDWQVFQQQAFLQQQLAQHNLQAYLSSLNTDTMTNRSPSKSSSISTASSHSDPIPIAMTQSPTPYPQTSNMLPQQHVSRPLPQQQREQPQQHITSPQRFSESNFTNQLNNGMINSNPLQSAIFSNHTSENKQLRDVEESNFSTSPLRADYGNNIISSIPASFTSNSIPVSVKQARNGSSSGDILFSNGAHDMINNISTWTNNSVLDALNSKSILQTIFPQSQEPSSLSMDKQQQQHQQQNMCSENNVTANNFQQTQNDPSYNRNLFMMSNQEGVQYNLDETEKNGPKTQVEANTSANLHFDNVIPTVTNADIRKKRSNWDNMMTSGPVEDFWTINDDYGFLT

The test addresses Ylr278c (UniProt Q05854). The test can be described thus: PBM E-score (8-mer binding enrichment) (E-score (-0.5 to 0.5)); higher = stronger / more preferred TF binding. The following applies: protein concentration: 200 nM; construct: GST-DNA-binding domain. As to the method:
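Universal 'all 10-mer' protein binding microarrays (Agilent AMADID 015681) probed with GST-tagged S. cerevisiae TFs (full-length or DBD) made by in vitro transcription/translation (PURExpress), about 100-200 nM. Bound TF was detected with fluorescent anti-GST. Each ungapped 8-mer (which stands for itself and its reverse complement) is scored by the PBM enrichment score (E-score), a modified Wilcoxon-Mann-Whitney statistic from -0.5 to +0.5, computed with the Universal PBM Analysis Suite. Scale: above 0.35 generally sequence-specific binding.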
As for AACGGACC, the “PBM E-score” value was 0.251.

As for GTTCCGGA, the “PBM E-score” value was 0.45.

For the sequence AGGCCACG, the “PBM E-score” value was determined as -0.0792.

For the sequence CGGATATA, the “PBM E-score” value was 0.393.

In the case of GATGGCCA, the “PBM E-score” value came to -0.102.

On to AAAAGTCC, for which the “PBM E-score” value is 0.371.

Take AGGGAGCG: the “PBM E-score” value came out at -0.14.

With CCCCGCAG, the “PBM E-score” value came out at 0.302.

Take GTCAAGAC: the “PBM E-score” value is -0.133.

On to ATCCCGAG, for which the “PBM E-score” value was 0.308.

Regarding CGGCCGCA, the “PBM E-score” value was 0.249.

With AAGGAGAA, the “PBM E-score” value was -0.0157.

In the case of ACGGACCG, the “PBM E-score” value is 0.335.

Consider ACGGAGGA, for which the “PBM E-score” value is 0.383.

AGGACCGA: the “PBM E-score” value is 0.0864.

In the case of CTCTCGGA, the “PBM E-score” value turned out to be 0.405.

As for CGGTTGCC, the “PBM E-score” value turned out to be 0.109.

As for CGCTAGGC, the “PBM E-score” value stood at -0.0311.

For the sequence TACCGGGA, the “PBM E-score” value was 0.381.

As for GGGACTAA, the “PBM E-score” value was -0.0466.

Turning to CATCGGTA, the “PBM E-score” value was 0.261.

CCGCGCGA: the “PBM E-score” value worked out at 0.216.

Regarding AGTTCACC, the “PBM E-score” value was 0.126.

For the sequence GTTCTAGA, the “PBM E-score” value stood at 0.0109.

With CCCCTAAC, the “PBM E-score” value is -0.141.

On to TCATCGAA, for which the “PBM E-score” value is -0.174.

As for AAATCTGT, the “PBM E-score” value is -0.0526.

As for CCCCGGGG, the “PBM E-score” value is 0.412.

For CTTCCGCA, the “PBM E-score” value is 0.198.

With AGAAAGAT, the “PBM E-score” value was -0.103.

For the sequence ACGATGAG, the “PBM E-score” value was -0.0386.

Regarding CCCCGGCA, the “PBM E-score” value was 0.318.

GCTTGTTA: the “PBM E-score” value was 0.0864.

ATGCAAGA: the “PBM E-score” value was determined as -0.214.

ACCAGTGC: the “PBM E-score” value was determined as -0.264.

Turning to CCCAGAGA, the “PBM E-score” value was -0.233.

Turning to ATAGTCCA, the “PBM E-score” value amounted to -0.109.

Regarding CCCCTCGC, the “PBM E-score” value came out at -0.239.

On to TCCAAACA, for which the “PBM E-score” value is -0.094.

Take CCCGACAA: the “PBM E-score” value was 0.281.

Turning to GGGATGAC, the “PBM E-score” value is 0.0341.

For the sequence CGGACCGC, the “PBM E-score” value is 0.392.

As for AAATCCGG, the “PBM E-score” value worked out at 0.474.

With AAGACGTA, the “PBM E-score” value was -0.154.

Consider CATTGGCA, for which the “PBM E-score” value was -0.208.

On to AGTCTCCC, for which the “PBM E-score” value was found to be 0.102.

For the sequence GGGCGGAC, the “PBM E-score” value was 0.399.

For TAGTTTCA, the “PBM E-score” value came to -0.0254.

ACAACCGT: the “PBM E-score” value was -0.251.

For the sequence ACTCCGAT, the “PBM E-score” value was determined as 0.484.

For ACTAACGC, the “PBM E-score” value was 0.0051.

Turning to AATCCAGT, the “PBM E-score” value was 0.108.

As to CGGAGGCA, the “PBM E-score” value is 0.34.

Take ACTCCGTC: the “PBM E-score” value is 0.459.

For the sequence AAAGCGAC, the “PBM E-score” value was 0.031.

For GACCCGGA, the “PBM E-score” value is 0.391.

In the case of ATTGATCC, the “PBM E-score” value is 0.282.

On to GAGCCTAC, for which the “PBM E-score” value is 0.0364.

GGAGAAAC: the “PBM E-score” value came out at 0.309.

Consider ACGACAGA, for which the “PBM E-score” value amounted to -0.232.

Turning to ATTCGGGC, the “PBM E-score” value is 0.18.

In the case of AAAATGGT, the “PBM E-score” value worked out at 0.184.

As for GGCTCCAA, the “PBM E-score” value stood at -0.0143.

In the case of AAGGAGTG, the “PBM E-score” value worked out at -0.179.

On to CAGCTCCA, for which the “PBM E-score” value is -0.152.

Regarding CTCCCGGC, the “PBM E-score” value was 0.356.

In the case of CGCGGATC, the “PBM E-score” value worked out at 0.272.

On to GCTCGTTA, for which the “PBM E-score” value was -0.188.

As for GAGTCCGA, the “PBM E-score” value was 0.392.

In the case of GAAAGTAA, the “PBM E-score” value was -0.0679.

With CTCTCGGC, the “PBM E-score” value was 0.181.

Consider CCGGACAA, for which the “PBM E-score” value worked out at 0.444.

On to AAGGCCGT, for which the “PBM E-score” value is 0.142.

Take AGGTGTCG: the “PBM E-score” value is 0.0347.

Regarding GTGTGGTA, the “PBM E-score” value is -0.165.

On to GGGAGGAC, for which the “PBM E-score” value came to 0.0177.

Take TACGAGTA: the “PBM E-score” value is -0.0577.

Regarding CCGCTTTC, the “PBM E-score” value is 0.211.

As for CACGGACA, the “PBM E-score” value worked out at 0.317.

With AGCTCCTA, the “PBM E-score” value was -0.0358.

CCTCCAAC: the “PBM E-score” value was determined as -0.212.

Regarding ATACCCCG, the “PBM E-score” value came to 0.401.

For the sequence ACGCCGTA, the “PBM E-score” value is 0.0546.

Consider CTGGCGGA, for which the “PBM E-score” value came out at 0.183.

For the sequence CTCCGTGA, the “PBM E-score” value was found to be 0.425.

Turning to CGCCGGGA, the “PBM E-score” value stood at 0.412.

Turning to CAGGTCCG, the “PBM E-score” value was 0.353.

In the case of CAGTATGG, the “PBM E-score” value was -0.195.

GAGGATAC: the “PBM E-score” value turned out to be -0.125.

With GCGGACTA, the “PBM E-score” value was 0.384.

Regarding CGAAGGCA, the “PBM E-score” value was -0.0856.

Consider AGTTCCGG, for which the “PBM E-score” value amounted to 0.433.

As for GTCCGAAA, the “PBM E-score” value stood at 0.426.

Take CTCCCCGA: the “PBM E-score” value was 0.268.

For the sequence CGGGGTTC, the “PBM E-score” value turned out to be 0.401.

ACGGATTC: the “PBM E-score” value was determined as 0.246.

Turning to ATAATGCA, the “PBM E-score” value is -0.276.

Consider AATGCGGA, for which the “PBM E-score” value was determined as 0.396.

Regarding CTTCCGCC, the “PBM E-score” value was 0.343.

As to AATTCTCA, the “PBM E-score” value was -0.13.

CGAACTCC: the “PBM E-score” value was determined as 0.39.

On to ATCGGTCC, for which the “PBM E-score” value was determined as 0.325.

As to ACGGACAG, the “PBM E-score” value is 0.043.

As to CTTCAACC, the “PBM E-score” value is -0.0749.

With CCTCGGTA, the “PBM E-score” value was -0.0307.

Turning to AAGGGTCC, the “PBM E-score” value is 0.216.

On to CGTCCGCC, for which the “PBM E-score” value is 0.319.

With TACCCCGA, the “PBM E-score” value was found to be 0.411.

As for ATCTAACG, the “PBM E-score” value was 0.0888.

For ATAAGTGA, the “PBM E-score” value was -0.229.
